Reference: PubChem BioAssay AID1159580 (chemical genetic matrix, 2015)
Where “and” joins values, the source holds several entries; their conditions need not be identical. Equal values may be shown once. In all, about 5,500 compounds went through this assay and about 2,000 (36%) were called active. Roughly 18% stayed inconclusive and do not appear here. No stated cut-off is given here; in the data, active means normalized growth mostly below about 0.91 (no sharp cut-off); inconclusive means no clear call, values can overlap the other calls; inactive means mostly above about 0.92. This is one part of the list.

Assay: chemical genetic growth profiling, strain panel (AID 1159580);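 further: tested at 20 µM; growth read once vehicle control cultures reached saturation at 30 °C; 1 = growth at the plate median or of vehicle wells; lower values mean less growth of the strain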
Settings: S. cerevisiae deletion strains, growth OD

Measured: normalized growth

NC(N)=NS(=O)(=O)c1ccc(N)cc1
inactive: locus YAL021C, strain ccr4, hits give low values 0.976 | locus YAL026C, strain drs2, hits give low values 0.991 | locus YAL030W, strain snc1, hits give low values 0.979 | locus YBL061C, strain skt5, hits give low values 0.991 | locus YBR009C, strain hhf1, hits give low values 0.981 | locus YBR021W, strain FUR4, hits give low values 1.02 | locus YBR023C, strain chs3, hits give low values 0.981 | locus YBR171W, strain sec66, hits give low values 0.994 | locus YBR229C, strain ROT2, hits give low values 1.01 | locus YBR231C, strain swc5, hits give low values 0.993 | locus YBR279W, strain paf1, hits give low values 0.986 | locus YCL011C, strain gbp2, hits give low values 0.981 | locus YCL016C, strain dcc1, hits give low values 0.983 | locus YCL029C, strain bik1, hits give low values 1 | locus YCL061C, strain MRC1, hits give low values 1.01 | locus YCL069W, strain vba3, hits give low values 0.991 | locus YCR088W, strain abp1, hits give low values 0.992 | locus YDL005C, strain med2, hits give low values 0.987 | locus YDL035C, strain GPR1, hits give low values 1.02 | locus YDL040C, strain nat1, hits give low values 0.975 | locus YDL074C, strain BRE1, hits give low values 1.04 | locus YDL101C, strain DUN1, hits give low values 1.02 | locus YDL134C, strain PPH21, hits give low values 1.01 | locus YDL185W, strain tfp1, hits give low values 1 | locus YDL192W, strain arf1, hits give low values 0.996 | locus YDR001C, strain nth1, hits give low values 0.99 | locus YDR069C, strain doa4, hits give low values 0.986 | locus YDR101C, strain arx1, hits give low values 0.995 | locus YDR137W, strain rgp1, hits give low values 1.03 | locus YDR150W, strain NUM1, hits give low values 1.02 | locus YDR159W, strain sac3, hits give low values 0.992 | locus YDR162C, strain NBP2, hits give low values 1.01 | locus YDR195W, strain ref2 0.934 | locus YDR297W, strain sur2, hits give low values 0.984 | locus YDR318W, strain mcm21, hits give low values 0.998 | locus YDR334W, strain swr1, hits give low values 0.979 | locus YDR335W, strain msn5, hits give low values 0.992 | locus YDR388W, hits give low values 0.999 | locus YDR392W, strain spt3, hits give low values 0.99 | locus YDR502C, strain sam2, hits give low values 0.997 | locus YEL003W, strain gim4, hits give low values 0.99 | locus YEL037C, strain rad23, hits give low values 0.983 | locus YEL061C, strain CIN8 (second series), hits give low values 0.974 | locus YEL061C, strain CIN8, hits give low values 1.01 | locus YER015W, strain faa2, hits give low values 0.985 | locus YER016W, strain bim1, hits give low values 0.987 | locus YER110C, hits give low values 0.993 | locus YER111C, strain swi4, hits give low values 0.993 | locus YER155C, strain BEM2 (second series), hits give low values 0.987 | locus YER155C, strain BEM2, hits give low values 1.01 | locus YER167W, strain BCK2, hits give low values 1 | locus YFR010W, strain ubp6, hits give low values 0.99 | locus YGL078C, strain dbp3, hits give low values 0.987 | locus YGL086W, strain mad1, hits give low values 1.01 | locus YGL167C, strain pmr1, hits give low values 0.987 | locus YGL173C, strain kem1, hits give low values 0.988 | locus YGL227W, strain vid30, hits give low values 0.974 | locus YGL240W, strain doc1, hits give low values 0.997 | locus YGL248W, strain PDE1, hits give low values 1.03 | locus YGL253W, strain hxk2, hits give low values 0.986 | locus YGR078C, strain PAC10, hits give low values 1.04 | locus YGR135W, strain pre9, hits give low values 0.989 | locus YGR252W, strain gcn5, hits give low values 0.963 | locus YHR013C, strain ard1, hits give low values 0.961 | locus YHR027C, strain rpn1, hits give low values 0.976 | locus YHR030C, strain SLT2, hits give low values 1.01 and 0.978 | locus YHR079C, strain IRE1 (second series), hits give low values 0.99 | locus YHR079C, strain IRE1, hits give low values 0.97 | locus YHR094C, strain hxt1, hits give low values 0.988 | locus YHR129C, strain ARP1, hits give low values 1.02 | locus YHR142W, strain chs7, hits give low values 0.988 | locus YHR200W, strain rpn10, hits give low values 0.985 | locus YIL066C, strain RNR3, hits give low values 1.03 | locus YIL073C, strain SPO22, hits give low values 0.989 | locus YIL125W, strain kgd1, hits give low values 0.989 | locus YIR030C, strain dcg1, hits give low values 0.994 | locus YJL092W, strain hpr5, hits give low values 0.991 | locus YJL095W, strain BCK1 (second series), hits give low values 0.988 | locus YJL095W, strain BCK1, hits give low values 1.05 and 0.986 | locus YJL115W, strain asf1, hits give low values 0.966 | locus YJL129C, strain trk1, hits give low values 0.984 | locus YJL134W, strain LCB3, hits give low values 1 | locus YJL154C, strain vps35, hits give low values 0.986 | locus YJL164C, strain tpk1, hits give low values 0.984 | locus YJL166W, strain qcr8, hits give low values 0.98 | locus YJL168C, strain set2, hits give low values 0.996 | locus YJL187C, strain SWE1 (second series), hits give low values 1.03 | locus YJL187C, strain SWE1, hits give low values 0.989 | locus YJR043C, strain POL32, hits give low values 1.05
